# Screens as filed in PubChem.
# Hits are enriched below; roughly 5% of the tested compounds scored in any of these assays.
# TSHR ag: qHTS Assay for Agonists of the Thyroid Stimulating Hormone Receptor; Thyrotropin receptor (Homo sapiens), P16473; HEK293-CNG-TSHR cells (CNG channel as cAMP sensor), membrane potential dye, cAMP; Potency, µM (titrated, usually from 57.1 µM), for the others: at the highest dose activation, actives largely listed as activators; 73,000 tested, 0.48% active; active means well fitted activation curve with a large enough effect in the main read-out, with a control signal flat, not every such curve was filed as active; inconclusive means small, poorly fitted or top-dose-only effect, or a change in a side signal; inactive means no such curve, though single readings can be large or run the other way; % of control where 0% means no effect;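 further: the control signal comes from parental cells without the receptor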
#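 cAMP rise detected as CNG-channel membrane depolarization by fluorescent dye (emission 590 nm), 30 min after compound, following 60 min dye loading containing 100 uM RO 20-1724 at room temperature. Cells: TSHR/CNG HEK 293, with parental CNG HEK 293 as control.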
# Casp7 inh: qHTS Assay for Allosteric/Competitive Inhibitors of Caspase-7; 75,000 tested, 0.02% active; Potency, µM (titrated, usually from 57.5 µM), without a hit: top-dose activity change, negative = inhibition, most hits filed as inhibitors; P55210; recombinant caspase-7, Ac-DEVD-AFC fluorescence rate; active means well fitted inhibition curve with a large enough effect in the main read-out, with a control signal flat, not every such curve was filed as active; inconclusive means small, poorly fitted or top-dose-only effect, or a change in a side signal; further: % of control where 0% means no effect
# Target sequence (P55210 24-198 limits assumed): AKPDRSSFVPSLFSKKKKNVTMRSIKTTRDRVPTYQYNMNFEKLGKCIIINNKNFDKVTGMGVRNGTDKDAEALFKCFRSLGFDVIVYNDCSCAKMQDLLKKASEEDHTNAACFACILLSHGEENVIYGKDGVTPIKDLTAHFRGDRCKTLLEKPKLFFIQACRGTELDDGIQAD
# Target sequence (P55210 207-303 limits assumed): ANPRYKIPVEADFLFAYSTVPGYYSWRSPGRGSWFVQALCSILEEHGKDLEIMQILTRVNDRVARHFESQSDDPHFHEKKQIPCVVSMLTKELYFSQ
# USP2a inhib: qHTS Assay for Inhibitors of Ubiquitin-specific Protease USP2a | Potency, µM (top dose mostly 38.3 µM), for inactives: at the highest dose activity change, negative = inhibition, most hits filed as inhibitors | 60,000 tested, 0.1% active | Ubiquitin carboxyl-terminal hydrolase 2 (Homo sapiens), O75604 | AID 927, 2007 | USP2a enzymatic assay, qHTS inhibition; further: nearly all actives have a fitted effect of over 60% in size
#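 USP2 core (20nM final) preincubated 30 min RT with compound, then Ub-PLA2 20nM and NBD C6-HPC 20uM final added; buffer 20mM Tris-HCl pH 8.0, 2mM CaCl2. Fluorescence Ex 460/Em 535 read at 0 and 2.5 h; normalized to NEM.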
# Casp1 inh: qHTS Assay for Allosteric/Competitive Inhibitors of Caspase-1 | 75,000 tested, 0.03% active | P29466 | Potency, µM (top dose mostly 57.5 µM), for inactives: at the top dose activity change, negative = inhibition, most hits filed as inhibitors | Caspase-1 enzyme, Ac-WEHD-AFC fluorogenic rate;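 further: plate controls were vehicle for no effect and no substrate for full effect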
# Target sequence (P29466 120-297 limits assumed): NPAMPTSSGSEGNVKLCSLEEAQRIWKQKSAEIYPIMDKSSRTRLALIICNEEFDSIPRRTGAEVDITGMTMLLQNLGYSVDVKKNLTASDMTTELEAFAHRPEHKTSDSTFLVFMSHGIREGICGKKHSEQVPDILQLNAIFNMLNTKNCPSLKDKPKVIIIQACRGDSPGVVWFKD
# Target sequence (P29466 317-404 limits assumed): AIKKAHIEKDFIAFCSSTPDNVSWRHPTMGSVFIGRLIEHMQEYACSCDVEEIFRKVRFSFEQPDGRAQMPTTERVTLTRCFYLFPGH
# CRE Fsk mod: Cell signaling CRE-BLA (Fsk stim). Potency, µM (titrated, usually from 38.2 µM), without a hit: at the highest dose activity change, negative = inhibition, hits mostly activators. 71,000 tested, 2.5% active. CHO CRE-bla reporter (cAMP response element driving beta-lactamase), forskolin EC10, beta-lactamase ratio; active means well fitted activation curve with a large enough effect in the signal ratio, with a control signal flat, not every such curve was filed as active; inconclusive means small, poorly fitted or top-dose-only effect, or effect the other way, or a change in a side signal; the % refers to the signal ratio; further: % of control where 0% means no effect
#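 AC50 values, positive or negative, reflect shifts in EC10 NKH 477-induced CRE-bla reporter activity in CHO cells. Incubation lasted 3 h at 37 °C before CCF4 substrate (2 h, room temperature) and ratiometric 460/530 nm reading.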
# HEK293 cAMP ctrl: qHTS Assay for Agonists of the Thyroid Stimulating Hormone Receptor: Activators of Intracellular cAMP Concentrations in Parental HEK 293; Potency, µM (top dose mostly 57.1 µM), without a hit: at the top dose activation, hits mostly activators; 73,000 tested, 2.5% active; parental HEK293 CNG cAMP sensor, membrane potential fluorescence; further: % of control where 0% means no effect; nearly all actives have a fitted effect of over 55% in size
#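 Parental HEK 293 cells stably expressing a modified CNG channel (no TSHR) report cAMP rise as membrane depolarization. Membrane potential dye with 100 uM RO 20-1724 was loaded for 60 min at room temperature, then compound added for 30 min; fluorescence read at 590 nm.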
# * = called active by the depositor; ? = inconclusive; nt = no result shown; [ ] = another dose, or the depositor's remark. Unless noted, the call rests on the fitted dose curve; in most records, active means well fitted curve in the direction sought with a large enough effect; inconclusive means small, poorly fitted or top-dose-only effect, or another doubt; inactive means no such curve, though single readings can be large; an effect the other way counts as inactive or inconclusive. Potency means the concentration at half of the fitted maximal effect.
SMILES,TSHR ag,Casp7 inh,USP2a inhib,Casp1 inh,CRE Fsk mod,HEK293 cAMP ctrl
CC(CCN)(CCN)[N+](=O)[O-],5.6%[11.4 µM],-0.3%[11.5 µM],nt,2.7%[11.5 µM],-3.4%[7.6 µM],8.3%[11.4 µM]
CC1(C)CC(N2CCN(c3ccccc3)CC2)=CC(=[N+]2CCCC2)C1,?,-0.7%,-2.7%,1.7%,-3.6%,7.94µM*
COc1ccc(-c2nn(C)c3sc(C(=O)N4CCOCC4)cc23)cc1OC,6.9%,-0.8%,10.6%,-2.7%,10µM*,4.3%
O=C(NC1CCCCC1)C(c1ccco1)N(Cc1cccnc1)C(=O)C1COc2ccccc2O1 (stereo unspecified),?,0.3%,21.6%,-4.0%,-8.5%,15.8µM*
Cc1ccc(Cn2cccc(NC(=O)c3ccco3)c2=O)cc1,?,-3.3%,2.9%,-0.5%,15.0%,15.8µM*
COc1ccc(-c2cc(C(F)(F)F)n3nc(C(=O)N4CCCCC4)cc3n2)cc1,?,?,nt,nt,12.6µM*,?
CCOC(=O)c1c(-c2ccc(C)s2)csc1NC(=O)c1ccco1,12.0%,-4.8%,3.1%,-1.7%,23.0%,20.1%
Cc1sc2nc(CSc3nc4ccccc4c(=O)n3CCCN3CCOCC3)[nH]c(=O)c2c1C,4.8%,-14.5%,56.1%,-10.8%,2.51µM*,9.3%
O=C(Nc1cnccn1)c1ccncc1,20.7%,-1.5%,6.0%,0.2%,?,14.1%
CCCCC#Cc1nc(NC)c2ncn([C@@H]3O[C@@H](CO)[C@H](O)[C@H]3O)c2n1,5.8%,0.3%,nt,2.1%,20µM*,-0.2%
O=C(CCc1ccc(O)cc1)c1c(O)cc(O)cc1O[C@@H]1O[C@@H](CO)[C@@H](O)[C@@H](O)[C@H]1O,-3.0%,nt,nt,nt,-1.0%,7.4%
CCNc1ncc2nc(CCc3ccccc3)c(=O)n(-c3ccccc3)c2n1,nt,?,144.1%,nt,12.6µM*,-1.9%
Cc1cc2ccccc2n1CCNC(=O)COc1ccccc1,-8.9%,-3.3%,nt,-3.2%,10µM*,-2.1%
O=C(O)/C=C\c1c2ccc(=O)c(O)c-2oc2c(O)c(O)ccc12,0.1%[11.4 µM],-20.3%[11.5 µM],nt,-5.7%[11.5 µM],1.3%[7.6 µM],6.2%[11.4 µM]
O=c1[nH]c2ccccc2c2ccccc12,7.6%,0.2%,17.8%,-1.4%,?,-9.2%
COc1ccc(C(=O)NCc2cn3cccc(C)c3n2)cc1OC,-10.5%,-1.1%,nt,1.5%,?,7.7%
Cc1ccc(CO)cc1,-0.7%,-0.8%,nt,-3.3%,-6.4%,5.5%
Cc1ccc(S(=O)(=O)NC(=O)Nc2ncn[nH]2)cc1,-0.9%[11.4 µM],-0.5%[11.5 µM],nt,-0.4%[11.5 µM],0.3%[7.6 µM],7.0%[11.4 µM]
O=[N+]([O-])c1cccc(/C=N\Nc2ccc3ccccc3n2)c1O,-12.8%[11.4 µM],1.0%[11.5 µM],nt,-2.0%[11.5 µM],13.2%[7.6 µM],-5.3%[11.4 µM]
CCOC(=O)c1c(-c2ccc(C)o2)csc1NC(=O)CN1CCN(CC)CC1,1.6%,1.0%,31.0%,-0.8%,26.6%,21.5%
Brc1ccccc1C1=Nn2c(nnc2-c2ccccc2)SC1,?,-2.5%,35.1%,-2.8%,-2.8%,?
CC(Cc1ccccc1)C(=O)NCCc1c[nH]c2ccccc12 (stereo unspecified),?,-3.8%,nt,-2.9%,?,12.6µM*
CN(C)C=Nc1ncc2c3ccccc3n(Cc3ccccc3)c2c1C#N,?,-2.7%,33.1%,-3.0%,?,31.6µM*
CC[C@@H](c1ccccc1)n1c(=O)n2n(c1=O)[C@H]1[C@H](O)[C@H]3O[C@@H]3/C(=N/OC[C@@H](O)COCc3ccco3)[C@@H]1CC2,-2.9%[11.4 µM],0.5%[11.5 µM],nt,-4.1%[11.5 µM],nt,2.3%[11.4 µM]
